Several values for one entry are separate records, joined by “and”; a condition that tells them apart may be missing. Equal values may be shown once. Out of some 360,000 compounds screened, about 7,300 (2%) were called active. Cut-off read from the data, not from the text of the source: active = inhibition above about 50%; inactive = the rest. Many of the other results were omitted from the sample, so actives are more common in it than they were.

This experiment can be described thus: inhibitors of TWEAK-Fn14 signaling, primary screen, luciferase reporter cells, uHTS (AID 1159606). Particulars: TWEAK-stimulated Fn14 reporter cells, luciferase luminescence, 8 h; at 10 µM; hits give high values. (In a reporter assay the amount or activity of a reporter protein is the signal.)
In the case of `Fc1ccc2[nH]c3c(N4CCSCC4)ncnc3c2c1`, the inhibition is 77.1% (active).

Take `CCOc1ncccc1C(=O)Nc1ccc2c(c1)OCCO2`: the inhibition is 68.7% (active).

With `CCOC(=O)[C@]12CCC=C1N(CCC1=CCCCC1)C(=O)[C@H](CC(=O)NCc1ccc(C)o1)C2`, the inhibition was 5.47% (inactive). As to `COC(=O)N(C)C[C@@H]1OCc2cnnn2CCCC(=O)N([C@@H](C)CO)C[C@@H]1C`, the inhibition is 19.1% (inactive).

In the case of `CC1CCCN(c2ccc(C(=O)NCCc3ccccc3)cn2)C1` (stereo not given), the inhibition is 6.92% (inactive).

As for `Cc1cccc(CN2CCC(CNC(=O)Nc3ccc(F)c(Cl)c3)CC2)c1`, the inhibition is 10.9% (inactive). Turning to `Cc1ccc(Cc2c(-c3ccco3)nc3ccc(Cl)cn23)cc1`, the inhibition is 48.4% (inactive).

For the molecule `CCCc1[nH]nc2c1C(c1ccc(Br)s1)C(C#N)=C(N)O2` (stereo not given), the inhibition is 30.2% (inactive). For the molecule `COc1ccc2cc(CCl)c(Cl)nc2c1`, the inhibition is 3.18% (inactive). Turning to `Cc1nc(N2CCN(c3ccccn3)CC2)c2c(C)c(C(=O)Nc3ccc(F)c(Cl)c3)sc2n1`, the inhibition was 66.9% (active). With `CCOC12CC(C)(C)CC(C)(CC3=C1C(=O)CC(C)(C)C3)C2` (stereo not given), the inhibition was 76.6% (active).

`N/C(=N\OC(=O)CCC1CCCCC1)c1ccccn1`: the inhibition was 18.4% (inactive). Take `CCC1CCCCN1C(=O)Nc1cccc(NC(=O)N2CCCCC2CC)c1` (stereo not given): the inhibition was -4.07% (inactive).

For `CC(=O)Nc1ccc(S(=O)(=O)N2CCCC2C(=O)O)cc1` (stereo not given), the inhibition is 0.16% (inactive).

In the case of `COc1ccc(NC(=O)c2ccccc2CC[N+](=O)[O-])cc1`, the inhibition was 2.4% (inactive).

As for `c1ccc(C(=NNc2nc3ccccc3s2)c2ccccn2)cc1`, the inhibition was 44.1% (inactive).

Take `Cc1nnc(OCC(=O)NCCC2=CCCCC2)c2ccccc12`: the inhibition was 8.22% (inactive). For `CC1(C)SC2C(NC(=O)COc3ccccc3)C(=O)N2C1C(=O)O` (stereo not given), the inhibition is 1.61% (inactive) and -29.2% (inactive). `O=C(Nc1ccc2ccccc2c1)Nc1ccc2snnc2c1`: the inhibition was 74.8% (active). The figure for `O=C(/C=C/[C@H]1O[C@@H](n2ccc(=O)[nH]c2=O)[C@H](O)[C@@H]1O)NCc1ccccn1` is 9.38% (inactive); for `O=C(Nc1ccc2c(c1)OCCO2)C1CCCN(c2ncccn2)C1` (stereo not given) it is 67.2% (active). Turning to `O=C(/C(=C/c1cccc(Cl)c1)c1nc2ccccc2[nH]1)c1ccccc1`, the inhibition is 72.2% (active). Regarding `O=C(COC(=O)c1ccncc1)c1ccccc1`, the inhibition is -3.5% (inactive). With `CCCc1nc2scc(-c3ccc(C)cc3)c2c(=O)n1N` the figure was 17.3% (inactive); with `CCCn1c(N)c(C(=O)CSc2nc3ccccc3c(=O)n2-c2ccc(OC)cc2)c(=O)[nH]c1=O`, 2.25% (inactive). Regarding `CCOc1cc(/C=N/NC(=O)c2ccncc2)cc(Br)c1O`, the inhibition is -8.09% (inactive).

Turning to `CCc1ccc([C@@H]2CC(=O)[C@@H]3CN(S(=O)(=O)c4ccc(C)cc4)[C@H](c4ccc(Cl)cc4)C[C@@H]3N2S(=O)(=O)c2ccc(C)cc2)cc1`, the inhibition is -18.3% (inactive).

On to `CCOC(=O)[C@]12CCCC=C1N(Cc1cccc3ccccc13)C(=O)[C@H](CC(=O)NCC13CC4CC(CC(C4)C1)C3)C2`, for which the inhibition was 25.4% (inactive). As to `CC(=O)Nc1ccc(C=CC(=O)c2ccc([N+](=O)[O-])cc2)cc1`, the inhibition is 5.86% (inactive). Take `Cc1nc2nc(SCC(=O)c3ccccc3)[nH]c2cc1Br`: the inhibition is -4.34% (inactive).

Consider `COc1cc(C(=O)OCC(=O)N(CC(C)C)C2CCS(=O)(=O)C2)ccc1OCC(C)C` (stereo not given), for which the inhibition was -5.97% (inactive). With `O=C(/C=C/c1cn(-c2ccccc2)nc1-c1ccc2c(c1)OCCO2)NCCCN1CCOCC1` the figure was -1.36% (inactive); with `OCCC1CN(Cc2cccc(O)c2)CCN1CCc1ccccc1` (stereo not given), 15.9% (inactive).

With `CC(=O)N1CCSc2ccc(S(=O)(=O)N3CCC(C)CC3)cc21`, the inhibition was 10.4% (inactive). For `O=C1Nc2ccccc2NC(c2ccc3c(c2)OCO3)=C1N(Cc1ccc(F)cc1)C(=O)c1ccco1`, the inhibition was 9.28% (inactive). Consider `O=C(CSc1nc2ccccc2c(=O)n1-c1ccccc1F)N1CCOCC1`, for which the inhibition was 0.72% (inactive).

With `COc1ccc(NC(=O)CSCc2ccc([N+](=O)[O-])cc2)cc1OC`, the inhibition was 6.35% (inactive). The figure for `CCCn1c(N)c(C(=O)CSc2nnc(Cc3cccs3)n2C2CC2)c(=O)[nH]c1=O` is -4.97% (inactive).

Regarding `COc1ccc(/C(O)=C2/C(=O)C(=O)N(c3nc(C)c(C)s3)C2c2ccco2)cc1` (stereo not given), the inhibition is 15.4% (inactive). For `O=C(CCC(=O)OCc1cccc(C(=O)Oc2ccccc2)c1)Nc1cccc2ccccc12`, the inhibition was -15.2% (inactive). Take `O=C(COC(=O)CCc1nc2ccccc2c(=O)[nH]1)Nc1ccc(N2CCOCC2)cc1`: the inhibition was -0.73% (inactive). Regarding `OCCNc1nc(Nc2ccc(Cl)c(Cl)c2)nc2ccccc12`, the inhibition is 84.3% (active). In the case of `O=C1NC[C@H](CCCCN2C[C@H](Cc3ccc(O)cc3)N(CC3CCCCC3)C(=O)C2=O)N(CCc2ccccc2)C1=O`, the inhibition was 2.86% (inactive). Regarding `COCCCn1cc(CN2CC(N(C)C)CS2(=O)=O)nn1` (stereo not given), the inhibition was 20.9% (inactive). As for `Nc1nc(SCC(=O)N2CCN(S(=O)(=O)c3ccc(Cl)cc3)CC2)n[nH]1`, the inhibition was 4.55% (inactive). Consider `O=S(=O)(Nc1ccc(O)c2ccccc12)c1ccc(OC(F)(F)F)cc1`, for which the inhibition is 84.1% (active). On to `Cn1c(=O)oc2cc(S(=O)(=O)N3CCC(C(=O)Nc4ccc(OC(F)(F)F)cc4)CC3)ccc21`, for which the inhibition is -4.22% (inactive).

Regarding `Cn1ncc([N+](=O)[O-])c1C(=O)Nc1cc(Cl)ccc1Cl`, the inhibition was -23.8% (inactive). Regarding `CCCCNc1c(-c2cccc(Sc3ccc(OC)cc3)c2)nc2ccccn12`, the inhibition is 53.7% (active).

Take `C(=N\Nc1ccc2ccccc2n1)/c1ccc2c(c1)OCO2`: the inhibition is 86.3% (active).

With `CCOC(=O)C(NS(=O)(=O)c1ccc(C)cc1)(C(F)(F)F)P(=O)(OCC(C)C)OCC(C)C` (stereo not given), the inhibition was 56.7% (active).

For `O=C(/C=C/Sc1ncn[nH]1)c1ccc(Cl)cc1`, the inhibition was 46.2% (inactive). On to `CC1=NNC(=O)C1Cc1c(Cl)cccc1Cl` (stereo not given), for which the inhibition is 4.96% (inactive). For the molecule `Cc1nc2ccc(NC(=O)N3CCC(c4ccccc4)C3)cc2nc1C` (stereo not given), the inhibition was 0.79% (inactive). As for `CCOc1ccc2c(c1)c(=O)c(S(=O)(=O)c1ccc(C)cc1)cn2CC`, the inhibition was -0.17% (inactive).

Take `CN1c2ccc([N+](=O)[O-])cc2C(C)(C)C12C=Cc1cc(C(=O)O)ccc1O2` (stereo not given): the inhibition is 0.62% (inactive). In the case of `CC(C)Cn1c(SCC(=O)Nc2ccc(Cl)cc2F)nc(O)cc1=O`, the inhibition was 0.05% (inactive). Take `O=C(O)CC(Cn1cnnn1)c1ccccc1` (stereo not given): the inhibition was 0.41% (inactive). As for `Cn1c(=O)c2c(nc(SCCNS(=O)(=O)c3ccccc3)n2C)n(C)c1=O`, the inhibition was 3.41% (inactive). `Cc1nnc(SC(C(=O)Nc2cc(Cl)cc(Cl)c2)c2ccccc2)[nH]c1=O` (stereo not given): the inhibition is -1.44% (inactive). Consider `C[C@@H]1CN([C@@H](C)CO)C(=O)c2cc(NS(C)(=O)=O)ccc2O[C@@H](C)CCCCO[C@H]1CN(C)C(=O)Nc1ccc2c(c1)OCO2`, for which the inhibition is -5.22% (inactive).

As to `Nn1c(SCC(=O)Nc2ccc3c(c2)CCC3)nnc1C1CC1`, the inhibition was 1.14% (inactive). Consider `CCCS(=O)(=O)Nc1ccc(-c2cn3c(n2)SCC3)cc1`, for which the inhibition was -17.6% (inactive). Regarding `COC(=O)[C@]12CCCCC=C1N(CCC1=CCCCC1)C(=O)[C@H](CC(=O)N1CCSCC1)C2`, the inhibition was -9.15% (inactive). As to `C=CCn1c(CNS(=O)(=O)c2ccc(Br)cc2)nnc1SC`, the inhibition was 8.19% (inactive). As to `CC(=O)c1c(C)[nH]c(C(=O)OCC(=O)Nc2sc3c(c2C#N)CCCC3)c1C`, the inhibition is 64.3% (active). The figure for `Cc1ccc(NC(=O)c2cc([N+](=O)[O-])ccc2Cl)c(O)c1` is 2.69% (inactive); for `CCN(CC)C(=O)CC1(c2ccccc2OC)CCOC(C(C)C)C1` (stereo not given) it is -4.31% (inactive); for `Fc1ccc(/C=N/n2c(COc3ccccc3)n[nH]c2=S)cc1` it is -16.7% (inactive). With `C[C@H]1CN([C@@H](C)CO)C(=O)CCCn2cc(nn2)CO[C@@H]1CN(C)S(=O)(=O)c1ccc(-n2cccn2)cc1` the figure was -16.6% (inactive); with `CCc1nc2ccc(C(=O)Nc3cc(-c4ccccc4)ccc3OC)cn2c1N(CC)CC(=O)N(C)C`, 9.07% (inactive); with `Cc1ccc(NC(=O)N2CCC(c3nc4c(nnn4Cc4c(F)cccc4Cl)c(=O)[nH]3)CC2)cc1`, 19.1% (inactive). With `CSc1ncccc1C(=O)Nc1nc2ccc(F)cc2s1` the figure was 76.2% (active); with `Cn1c(=O)c2cc(NC(=O)NCCc3cccs3)ccc2n1Cc1cccc(C(F)(F)F)c1`, 4.52% (inactive); with `COc1ccc(-c2noc(CNC(=O)C(C)Oc3ccccc3)n2)cc1` (stereo not given), -2.29% (inactive). For `CCCNC(=O)c1cc2c(c(-c3cccc(-c4ccc(C#N)cc4)c3)n1)[C@@H](CCO)N(C(=O)CC)C2`, the inhibition is -20.1% (inactive). The figure for `COc1cccc(-c2nc3cc(C)ccc3o2)c1` is 51.2% (active).

With `C=CCc1ccccc1OCC(O)CN1CCN(CCO)CC1` (stereo not given), the inhibition was -11.8% (inactive). As for `CCc1ccc(-c2nnn(Cc3nc4ccccc4s3)n2)cc1`, the inhibition was -5.59% (inactive). `C(#CCN1CCOCC1)CCCN1CCOCC1`: the inhibition is -1.19% (inactive).

`O=C(CC(O)(C(F)(F)F)C(F)(F)F)Nc1ccc(Cl)c(Cl)c1`: the inhibition is 56.3% (active).

Regarding `O=C(Nc1ccc(N2CCOCC2)cc1)c1cccc2c(-c3ccc(F)c(F)c3)coc12`, the inhibition was -28% (inactive).

`CN(Cc1cccc2ncccc12)C(=O)CC1C(=O)NCCN1Cc1ccc(F)cc1` (stereo not given): the inhibition was -1.61% (inactive).

Regarding `O=C(NC1=CC(=O)c2ccccc2C1=O)c1ccccc1`, the inhibition was 67.5% (active).

As for `Cc1ccc(S(=O)(=O)NCC(C)NS(C)(=O)=O)cc1` (stereo not given), the inhibition is 4.2% (inactive). The figure for `NC(=O)[C@H]1CC2(CC(c3cccc(NC(=O)[C@H]4CCC(=O)N4)c3)=NO2)CN1C(=O)c1ccccc1C(=O)c1ccccc1` (stereo not given in full) is -12.2% (inactive); for `Cc1ccc(S(=O)(=O)Nc2nc3ccccc3nc2N2CCc3ccccc3C2)cc1` it is 86.8% (active). Regarding `CC(C)(C)C(=O)c1c(N)[nH]c(C(=O)c2ccccc2)c1-c1ccc(F)cc1`, the inhibition is -3.63% (inactive). `Cn1cc(C2OC(=O)c3ccccc32)c2ccccc21` (stereo not given): the inhibition was 38.7% (inactive). Regarding `CCOC(=O)N1CCN(C(=O)C2CCCN(c3ncnc4c3sc3cccc(F)c34)C2)CC1` (stereo not given), the inhibition is 28.8% (inactive).

The inhibition is the change of the read-out against control, counted positive when it falls.

The values are drawn from PubChem BioAssay AID1159606 (Sanford-Burnham Center for Chemical Genomics, 2016).
